Reference: ChEMBL document CHEMBL1201862, “PubChem BioAssay data set” (2004)

The molecules below were run against Huntingtin (Homo sapiens) (UniProt P42858) (assay: Quantitative High-Throughput Multiplex Assay to Identify Dual Action Probes in a Cell Model of Huntington: Summary. [Related pubchem assays (depositor defined):AID1471, AID1688, AID2669, AID2672, AID2673, AID2713]).
Assay type: functional; call rule not given here

Chain of Huntingtin (Homo sapiens) (P42858 whole entry): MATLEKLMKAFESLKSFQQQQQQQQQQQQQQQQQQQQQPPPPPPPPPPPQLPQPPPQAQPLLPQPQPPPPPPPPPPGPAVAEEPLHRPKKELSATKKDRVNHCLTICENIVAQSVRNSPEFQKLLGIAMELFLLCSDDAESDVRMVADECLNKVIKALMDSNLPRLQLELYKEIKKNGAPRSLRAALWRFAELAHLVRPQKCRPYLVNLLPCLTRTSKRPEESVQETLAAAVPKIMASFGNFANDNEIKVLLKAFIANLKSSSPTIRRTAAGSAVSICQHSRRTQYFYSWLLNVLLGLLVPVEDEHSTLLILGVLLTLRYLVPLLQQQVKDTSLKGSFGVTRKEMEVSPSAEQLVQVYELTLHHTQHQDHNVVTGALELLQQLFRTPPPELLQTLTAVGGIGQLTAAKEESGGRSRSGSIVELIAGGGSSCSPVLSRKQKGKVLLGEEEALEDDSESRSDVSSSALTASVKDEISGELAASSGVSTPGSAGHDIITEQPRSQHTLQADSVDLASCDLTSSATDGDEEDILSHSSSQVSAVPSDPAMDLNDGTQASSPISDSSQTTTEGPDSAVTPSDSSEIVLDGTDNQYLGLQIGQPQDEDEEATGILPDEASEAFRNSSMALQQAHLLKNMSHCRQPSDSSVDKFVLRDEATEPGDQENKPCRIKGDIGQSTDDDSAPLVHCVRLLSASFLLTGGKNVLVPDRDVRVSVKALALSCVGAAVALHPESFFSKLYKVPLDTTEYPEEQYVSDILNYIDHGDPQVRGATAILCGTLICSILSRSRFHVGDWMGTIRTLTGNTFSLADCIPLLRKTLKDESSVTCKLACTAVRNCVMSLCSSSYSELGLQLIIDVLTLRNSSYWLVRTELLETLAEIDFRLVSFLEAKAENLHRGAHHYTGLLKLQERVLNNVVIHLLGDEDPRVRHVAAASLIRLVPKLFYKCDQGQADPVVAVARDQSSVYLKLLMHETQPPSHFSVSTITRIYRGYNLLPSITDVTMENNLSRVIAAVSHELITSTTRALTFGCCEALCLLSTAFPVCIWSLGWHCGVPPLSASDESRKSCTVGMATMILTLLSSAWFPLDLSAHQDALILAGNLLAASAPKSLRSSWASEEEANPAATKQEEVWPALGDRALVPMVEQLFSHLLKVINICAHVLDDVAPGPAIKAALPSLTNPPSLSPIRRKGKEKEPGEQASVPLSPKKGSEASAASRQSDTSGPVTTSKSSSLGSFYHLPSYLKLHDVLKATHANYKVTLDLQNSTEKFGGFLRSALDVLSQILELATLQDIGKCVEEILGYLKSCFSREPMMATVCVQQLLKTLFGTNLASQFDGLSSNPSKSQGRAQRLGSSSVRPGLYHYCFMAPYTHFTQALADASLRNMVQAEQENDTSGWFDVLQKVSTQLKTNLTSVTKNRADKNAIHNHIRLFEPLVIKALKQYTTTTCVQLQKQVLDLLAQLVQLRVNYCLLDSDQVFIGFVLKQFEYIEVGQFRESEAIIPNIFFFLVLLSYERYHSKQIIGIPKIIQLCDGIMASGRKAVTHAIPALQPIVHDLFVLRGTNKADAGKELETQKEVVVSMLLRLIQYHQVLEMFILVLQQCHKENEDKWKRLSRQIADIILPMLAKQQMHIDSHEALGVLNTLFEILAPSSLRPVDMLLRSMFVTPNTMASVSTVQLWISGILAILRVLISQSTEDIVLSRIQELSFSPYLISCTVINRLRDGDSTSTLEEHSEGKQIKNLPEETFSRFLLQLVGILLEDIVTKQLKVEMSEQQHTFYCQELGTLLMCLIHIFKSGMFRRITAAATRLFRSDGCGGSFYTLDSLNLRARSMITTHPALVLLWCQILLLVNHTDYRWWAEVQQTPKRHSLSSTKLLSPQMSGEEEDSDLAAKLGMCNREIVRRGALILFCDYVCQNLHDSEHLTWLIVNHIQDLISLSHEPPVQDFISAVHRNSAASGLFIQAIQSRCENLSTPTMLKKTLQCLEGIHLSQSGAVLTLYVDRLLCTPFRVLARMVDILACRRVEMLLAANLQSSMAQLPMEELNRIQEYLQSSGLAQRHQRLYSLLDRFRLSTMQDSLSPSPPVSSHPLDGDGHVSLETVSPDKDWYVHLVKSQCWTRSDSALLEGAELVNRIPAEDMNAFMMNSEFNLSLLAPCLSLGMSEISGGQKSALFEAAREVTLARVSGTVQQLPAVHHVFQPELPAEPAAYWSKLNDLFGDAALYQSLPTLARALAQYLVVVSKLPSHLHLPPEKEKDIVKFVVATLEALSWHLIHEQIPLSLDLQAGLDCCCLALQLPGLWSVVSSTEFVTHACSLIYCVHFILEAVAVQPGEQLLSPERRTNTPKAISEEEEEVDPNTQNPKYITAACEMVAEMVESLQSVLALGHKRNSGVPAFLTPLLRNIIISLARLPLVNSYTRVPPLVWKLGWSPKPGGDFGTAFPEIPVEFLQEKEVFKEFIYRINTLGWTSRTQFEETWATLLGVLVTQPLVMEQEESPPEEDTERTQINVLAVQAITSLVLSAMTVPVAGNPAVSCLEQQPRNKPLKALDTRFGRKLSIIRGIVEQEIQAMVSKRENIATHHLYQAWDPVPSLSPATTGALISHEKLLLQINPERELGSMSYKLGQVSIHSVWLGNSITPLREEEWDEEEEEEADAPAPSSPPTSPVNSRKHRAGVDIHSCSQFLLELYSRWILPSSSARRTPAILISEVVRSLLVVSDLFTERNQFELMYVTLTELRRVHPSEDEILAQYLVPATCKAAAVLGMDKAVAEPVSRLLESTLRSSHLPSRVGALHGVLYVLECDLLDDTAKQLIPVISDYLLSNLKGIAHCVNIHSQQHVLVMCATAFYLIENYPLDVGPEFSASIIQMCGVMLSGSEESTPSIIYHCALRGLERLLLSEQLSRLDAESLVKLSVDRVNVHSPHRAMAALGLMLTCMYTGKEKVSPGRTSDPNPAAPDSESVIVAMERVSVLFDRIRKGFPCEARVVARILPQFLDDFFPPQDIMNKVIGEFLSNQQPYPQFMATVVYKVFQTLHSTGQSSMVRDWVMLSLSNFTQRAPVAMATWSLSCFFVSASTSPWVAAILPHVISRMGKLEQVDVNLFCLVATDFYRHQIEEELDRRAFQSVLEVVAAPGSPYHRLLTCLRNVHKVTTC

Row | SMILES | Potency
1 | COc1ccccc1-c1csc2ncnc(Sc3nnnn3C)c12 | 79.4 µM (active)
2 | Cc1cccc(-c2csc3ncnc(Sc4nnnn4C)c23)c1 | 15.8 µM (active)
3 | COc1ccc(-c2csc3ncnc(Sc4nnnn4C)c23)cc1 | 12.6 µM (active)
4 | Cn1nnnc1Sc1ncnc2scc(-c3ccc(Cl)cc3)c12 | 15.8 µM (active)
5 | Cc1ccc(-c2csc3ncnc(Sc4nnnn4C)c23)cc1 | 15.8 µM (active)
6 | COc1cccc(-c2csc3ncnc(Sc4nnnn4C)c23)c1 | 7.94 µM (active)
7 | Cn1nnnc1Sc1ncnc2scc(-c3cccc(F)c3)c12 | 7.94 µM (active)
8 | Cc1ccccc1-c1csc2ncnc(Sc3nnnn3C)c12 | 63.1 µM (active)
9 | Cn1nnnc1Sc1ncnc2scc(-c3ccccc3C(F)(F)F)c12 | 25.1 µM (active)
10 | Cn1nnnc1Sc1ncnc2scc(-c3ccccc3)c12 | 8.68 µM
11 | Cn1nnnc1Sc1ncnc2scc(-c3ccccc3F)c12 | 12.6 µM (active)
